Assay results reported in PubChem BioAssay (NCATS).
Records with an inconclusive call do not appear. Entries that show only a call come without a potency. Active and inactive are the calls of the source. Calls follow the shape of the dose curve; as a rule, active = well fitted inhibition curve with a large enough effect; inconclusive = small, poorly fitted or top-dose-only effect; inactive = flat fitted curve, though single readings scatter.

Experiments:
[1] = biological target: Glutathione peroxidase 1 (Homo sapiens) (UniProt P07203); assay: Primary qHTS Assay for Inhibitors of Recombinant Selenoprotein Glutathione Peroxidase 1 (GPX1) (AID 1845191); details: recombinant GPX1, GR-coupled NADPH fluorescence, 15 min; series mostly up to 48.8 µM; also: nearly all actives have a fitted effect of over 65% in size
Glutathione peroxidase 1 (Homo sapiens), sequence (P07203 whole entry, looked up): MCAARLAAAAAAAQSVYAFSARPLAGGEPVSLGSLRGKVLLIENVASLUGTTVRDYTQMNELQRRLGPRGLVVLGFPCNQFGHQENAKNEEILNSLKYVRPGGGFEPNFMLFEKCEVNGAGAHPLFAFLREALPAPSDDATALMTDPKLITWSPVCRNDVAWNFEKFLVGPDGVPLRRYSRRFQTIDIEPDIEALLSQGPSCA
Summary of the method: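 Recombinant GPX1 (10 nM final) was preincubated with compound for 30 min at room temperature, then reacted with 1 mM GSH, 0.5 mM CHP, 0.5 mM NADPH and 100 nM glutathione reductase; NADPH fluorescence (340/450 nm) was read at 0 and 15 min.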

[2] = biological target: Phospholipid hydroperoxide glutathione peroxidase GPX4 (Homo sapiens) (UniProt P36969); assay: Primary qHTS Assay for Inhibitors of Recombinant Selenoprotein Glutathione Peroxidase 4 (GPX4) (AID 1845192); details: recombinant GPX4, GR-coupled NADPH fluorescence, 15 min; series mostly up to 50 µM; also: nearly all actives have a fitted effect of over 65% in size; also: potency is read from the fitted curve at half-maximal effect
Phospholipid hydroperoxide glutathione peroxidase GPX4 (Homo sapiens), sequence (P36969 whole entry, looked up): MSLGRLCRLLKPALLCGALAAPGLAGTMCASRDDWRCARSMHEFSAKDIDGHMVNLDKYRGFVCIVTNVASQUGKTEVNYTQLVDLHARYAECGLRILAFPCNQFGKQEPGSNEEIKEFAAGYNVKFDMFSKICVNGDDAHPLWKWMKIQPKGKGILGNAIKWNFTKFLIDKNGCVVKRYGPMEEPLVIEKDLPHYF
Summary of the method: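 GR-coupled readout: 100 nM GR, 1 mM GSH, 0.5 mM NADPH; NADPH fluorescence (ex 340/em 450 nm) read at t=0 and after 15 min RT. GPX4 200 nM, preincubated 30 min with compound; substrate 0.5 mM CHP.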

[3] = biological target: Luciferin 4-monooxygenase (Photinus pyralis) (UniProt P08659); assay: Primary firefly luciferase (FLuc) qHTS assay for identification of artifact compounds. (AID 1845220); details: purified firefly luciferase, luminescence, 5 min; series mostly up to 54.1 µM; also: nearly all actives have a fitted effect of over 60% in size
Summary of the method: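 Reaction readout was CCD-imaged luminescence, taken 5 min after adding 10 nM purified firefly enzyme to compound-treated wells holding 10 uM luciferin and ATP in pH 7.6 buffer.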

Compound	Potency [1]	Potency [2]	Potency [3]
CC(C)C[C@@H](N)[C@H](O)C(=O)N[C@H](C(=O)N[C@H](C(=O)N[C@@H](CC(=O)O)C(=O)O)C(C)C)C(C)C	inactive	inactive	
CCN(CC)CCCCNc1nc2cc(Cl)c(Cl)cc2nc1-c1ccc(-c2cccs2)s1	inactive	20.2 µM (active)	
O[C@@H](COc1cccc2ncccc12)CN1CCN(C2c3ccccc3[C@@H]3[C@H](c4ccccc42)C3(F)F)CC1 (stereo partly drawn)	inactive	inactive	inactive
Cc1ccccc1C(C(=O)NC1CCCCC1)N(C(=O)CNc1ccc(C#N)cc1)c1cccc(F)c1 (stereo not drawn)	inactive	inactive	inactive
Cc1ccccc1-n1c(Cn2nc(-c3cccc(O)c3)c3c(N)ncnc32)nc2cccc(C)c2c1=O	inactive	inactive	inactive
CN(C)c1nc(Cc2ccc(NC(=O)c3ccc(C(F)(F)F)cc3)cc2)nc(N(C)C)c1CC(=O)O	inactive	inactive	inactive
Cc1c(C(=O)Nc2ccc(N3C[C@@H](C)O[C@@H](C)C3)nc2)cccc1-c1ccc(OC(F)(F)F)cc1	inactive	inactive	inactive
Nc1ncnc2c1c(-c1cccc(OCc3ccccc3)c1)cn2C1CC(CN2CCC2)C1 (stereo not drawn)	inactive	inactive	inactive
O=[N+]([O-])c1ccc(Nc2ccccc2-c2ccccc2)c2nonc12	inactive	inactive	
O=C1NC(=O)C(c2cnc3ccccn23)=C1c1cn2c3c(cccc13)CN(C(=O)N1CCOCC1)CC2	inactive	inactive	inactive
Fc1ccc(CNc2ncnc3ccc(F)cc23)cc1	inactive	inactive	inactive
c1ccc(CNc2nc(N3CCOc4ccccc43)nc3c2CCCC3)cc1	inactive	inactive	inactive
Cc1csc(-c2nnc(Nc3ccc(Oc4ncccc4-c4ccnc(N)n4)cc3)c3ccccc23)c1	inactive	inactive	inactive
CCOc1ccccc1N=Nc1c(C)[nH]n(-c2nc(-c3ccccc3)cs2)c1=O	inactive	inactive	
COc1nc(C)cnc1NS(=O)(=O)c1cccnc1-c1ccc(-c2nnco2)cc1	inactive	inactive	inactive
CC(C)C[C@@H](C(=O)N[C@H](C(=O)OC1CCCC1)c1ccccc1)[C@H](O)C(=O)NO	inactive	inactive	
